Screens: PubChem BioAssay, several laboratories
A selection: hits, their analogues and other compounds. The true share with any hit is near 1.5%.
ugtP null kill: compounds lethal to S. aureus RN4220 ugtP deletion mutant; actives 0.54% (n = 330,000); growth inhibition, % (test concentration not listed); AID 1259309; OD600 growth, 16 h; in the data active = growth inhibition above about 68%;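 also: plate controls were untreated wells for no effect and antibiotic for full effect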
SSB-PriA inh: blocks PriA binding to SSB C-terminal tail; AlphaScreen SSBct-PriA binding, biotinylated peptide; inhibition, % at 33 µM; actives 0.6% (n = 430,000); in the data active = inhibition mostly above about 37%, no sharp cut-off; inactive = mostly below about 20%;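 also: plate controls were negative control peptide for no effect and reference peptide for full effect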
Sa RN4220 lethal: kills Staphylococcus aureus RN4220 | AID 1259311 | actives 0.33% (n = 330,000) | inhibition, % (concentration not given with the values) | S. aureus RN4220 growth, OD600, 16 h; in the data active = inhibition above about 85%;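 also: plate controls were untreated cells for no effect and reference antibiotic for full effect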
CCHF vOTU inh-1: blocks the CCHF virus ovarian tumor domain protease; CCHFV vOTU protease, Pep-AMC fluorescence; inhibition, % at 11.5 µM; actives 0.55% (n = 370,000); also: 0% = vehicle wells with enzyme and 100% = no enzyme wells
VHR inh abs: blocks human VHR1 dual specificity phosphatase; P51452; recombinant VHR phosphatase, pNPP absorbance; inhibition, % at 13.3 µM; actives 0.52% (n = 290,000); AID 1654; in the data active = inhibition above about 50%
Target sequence (P51452 whole entry, looked up): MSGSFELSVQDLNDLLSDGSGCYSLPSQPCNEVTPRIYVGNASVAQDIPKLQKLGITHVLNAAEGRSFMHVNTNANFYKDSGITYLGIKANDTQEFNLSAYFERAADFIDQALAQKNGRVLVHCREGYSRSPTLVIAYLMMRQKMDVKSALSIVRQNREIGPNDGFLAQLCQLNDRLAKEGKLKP
CCHF vOTU inh-2: confirmation of CCHF virus vOTU protease inhibitors; shares compounds with CCHF vOTU inh-1; Recombinant CCHFV vOTU, Pep-AMC fluorescence; inhibition, % at 11.5 µM; actives 17% (n = 1,900); AID 686976
* = called active by the depositor; nt = no result shown. Rule as the data show it, unless noted: active = inhibition above about 30%; inactive = the rest.

SMILES | ugtP null kill | SSB-PriA inh | Sa RN4220 lethal | CCHF vOTU inh-1 | VHR inh abs | CCHF vOTU inh-2
C=CCn1c(NC(=O)c2ccccc2Cl)c(C#N)c2nc3ccccc3nc21 | 23 | 34 | 40 | 82* | 33 | 45*
CCCCCCC[n+]1ccc(-c2cc[n+](CCCCCCC)cc2)cc1 | 0 | -24 | 8 | -24 | -2 | nt
COC(CNS(=O)(=O)Cc1ccc(C(F)(F)F)cc1)c1ccccc1C (stereo not given) | nt | -22 | nt | nt | nt | nt
O=C1C(Cl)=C(NCc2ccco2)C(=O)c2ccccc21 | 69 | 12 | 80 | 107* | nt | 81*
N#Cc1ccc(-c2nc3cc(Cl)ccc3c(=O)n2O)cc1 | -4 | -5 | 15 | -9 | 5 | nt
COc1ccc(CCNc2nc3ccccc3nc2NS(=O)(=O)c2cccs2)cc1 | nt | -19 | nt | nt | nt | nt
CCC(C(=O)N1CCN(c2ccc(-c3ccncc3)nn2)CC1)c1ccccc1 (stereo not given) | nt | 3 | nt | nt | nt | nt
CC(=O)NC1=C(NC2CCS(=O)(=O)C2)C(=O)c2ccccc2C1=O (stereo not given) | 4 | -5 | 19 | 42* | 9 | 2
Cc1ccccc1-c1cc2c(nn1)-c1ccccc1C2=O | -3 | 12 | 17 | 96* | 17 | 94*
Cc1c(C(=O)NN)[nH]c2ccc([N+](=O)[O-])cc12 | -5 | -11 | -6 | 6 | 31 | nt
CCSc1ccccc1C(=O)Nc1nc2c(C)ccc(C)c2s1 | nt | -6 | nt | nt | nt | nt
CC(C)C1OC(CCc2ccccc2)Cc2[nH][nH]c(=O)c21 (stereo not given) | nt | nt | nt | 33* | nt | 6
C=CC[C@@H](CC(=O)N(CCO)Cc1ccccc1)C(=O)N[C@@H](COC(=O)[C@@H](CC=C)CC(=O)OC(C)(C)C)Cc1c[nH]c2ccccc12 | nt | 5 | nt | 40* | nt | 12
COc1cccc(C(C(=O)NC2CCCC2)N2CCN(c3cc(C)ccc3C)CC2)c1OC (stereo not given) | nt | nt | nt | 30* | nt | -5
O=C(Nc1ccc(F)cc1F)Nc1csc2ccccc12 | -45 | -14 | -3 | 10 | 20 | nt
COc1ccc(/C=C2\SC(=S)N(CCCC(=O)Nc3cccc(C(=O)O)c3)C2=O)cc1OC | 2 | 18 | 10 | -16 | 5 | nt
Cn1cccc1-c1noc(CNC(=O)c2cc(-c3ccc4c(c3)OCO4)n[nH]2)n1 | nt | -10 | nt | nt | nt | nt
COc1cccc(CNC(=O)C2CCCN(c3nc4ccccc4o3)C2)c1 (stereo not given) | 1 | 4 | 1 | -11 | 26 | nt
CCCCN(C)C(=O)C1CCN(CCCc2ccccc2)CC1 | 7 | 2 | -4 | 0 | 16 | nt
CC(O)(c1ccc(F)c(F)c1)c1nc(/C=C/c2ccc(C(F)(F)F)cc2)cs1 (stereo not given) | nt | nt | nt | 33* | nt | -6
CC1=C(C(=O)Nc2ccc([N+](=O)[O-])cc2)C(c2cccc(C(F)(F)F)c2)NC(=S)N1c1ccccc1 (stereo not given) | -28 | -15 | 24 | 31* | 23 | -16
CCOC(=O)c1cc2c(C(F)(F)F)cc(-c3ccccc3)nc2o1 | 5 | 3 | -2 | -10 | 9 | nt
COc1ccccc1CCn1cnc(-c2ccc(F)cc2)c1CC(C)C | nt | nt | nt | 27 | nt | nt
Nc1nc(N)c2cc(Sc3ccc(Cl)cc3)ccc2n1 | nt | nt | nt | -30 | nt | nt
O=C(Nc1ccc(Cl)cn1)c1cccnc1-c1nc2ccccc2s1 | nt | -12 | nt | nt | nt | nt
SMILES | ugtP null kill | SSB-PriA inh | Sa RN4220 lethal | CCHF vOTU inh-1 | VHR inh abs | CCHF vOTU inh-2
CC1(C)CC(=O)C=C(Nc2ccc(Br)cn2)C1 | -2 | 2 | 3 | 31* | 3 | -1
CCOC(=O)CC1=Nc2ccccc2N(CC(=O)Nc2ccc(C)cc2Br)C(=O)C1 | nt | 2 | nt | nt | nt | nt
COC(=O)N/N=C1/C/C(=N\NC(=O)OC)c2ccccc21 | nt | nt | nt | 89* | 16 | 72*
Cc1cc(NC2=CC(=O)C(=O)c3ccccc32)no1 | nt | 7 | nt | 81* | nt | 96*
CCCCn1c(NS(=O)(=O)c2ccc(C)cc2)c(C(=O)OCC)c2nc3ccccc3nc21 | nt | 6 | nt | 95* | -14 | -98
COc1ccc(/C=N/Nc2nncn2N)cc1Br | nt | nt | nt | 91* | 2 | 4
O=C(N=C1SC2CS(=O)(=O)CC2N1c1ccc(Br)cc1Cl)C1CC1 (stereo not given) | 4 | 2 | 2 | 34* | 13 | -4
Cc1ccc(C)c(S(=O)(=O)c2nnn3c2nc(N2CCN(c4ccccc4F)CC2)c2sccc23)c1 | nt | 2 | nt | nt | nt | nt
COc1ccccc1C(=O)N1CCN(CCNC(=O)C(=O)Nc2ccc(Br)c(C)c2)CC1 | 2 | 2 | 3 | 4 | 10 | nt
CSc1ccccc1-n1c(=O)c2ccccc2c2ccccc2c1=O | nt | 8 | nt | nt | nt | nt
CCCCCCCCN1C(=O)[C@@H](CC(=O)NCCCOCCCC)C[C@@]2(C(=O)OC)C1=C[C@H](COCc1ccccc1)O[C@@H]2C | nt | nt | nt | 30* | nt | 8
COc1cc(NCCCNC(C)C)c2nccc(C)c2c1 | 1 | 33 | 2 | 57* | nt | 29
C=CCOc1c(Cl)cc(CNc2ccc(N(C)C)cc2)cc1OC | 9 | 69 | 1 | 69* | 8 | -6
C#CCOc1ccc(/C=C2/C(=O)N(c3cccc(C(=O)O)c3)N=C2C)cc1OC | nt | 3 | nt | 35* | 8 | -15
CCOc1ccc(N2C(=O)Nc3ccccc3C2(O)C(=O)NCc2ccc3c(c2)OCO3)cc1 (stereo not given) | -1 | -20 | 2 | -7 | 19 | nt
CCCC(=O)NC1=C(Cl)C(=O)c2ccccc2C1=O | nt | 6 | nt | 93* | nt | 83*
S=C(Nc1cccnc1)N1CCc2ccccc21 | -11 | -1 | 0 | -5 | -20 | nt
CCOC(=O)c1c(S(=O)(=O)NCC(=O)NCc2ccc(C)cc2)c(C)n(C)c1C | 2 | -2 | 4 | 42* | -14 | -12
COC(CNC(=O)c1ccc2c3c(onc13)-c1ccccc1C2=O)OC | 36 | 12 | 49 | 78* | 4 | 48*
CCCCCCCCn1c(NS(=O)(=O)c2ccccc2)c(S(=O)(=O)c2ccc(C)cc2)c2nc3ccccc3nc21 | nt | 33 | nt | nt | nt | nt
Cc1cccc(NC(=S)N/N=C/c2ccc([N+](=O)[O-])s2)c1 | nt | nt | nt | 35* | 29 | -1
Cc1ccc(C(=O)OCC(=O)Nc2cc(C(C)(C)C)nn2-c2ccccc2)c(O)c1 | 11 | -4 | 1 | 33* | nt | -6
COc1ccccc1N(C(C)=O)C1=C(Cl)C(=O)c2ccccc2C1=O | nt | nt | nt | 91* | nt | 83*
Cc1nn(-c2cccc(Cl)c2)c2c1C(c1cccnc1)C(C#N)=C(N)O2 (stereo not given) | -8 | 14 | 0 | 35* | 19 | -20
COc1ccc(NC(=O)c2ccc([N+](=O)[O-])o2)cc1 | 60 | -2 | 14 | -7 | 4 | nt
O=C(NCCN1CCOC(c2ccccc2)C1)c1cc2ccccc2oc1=O (stereo not given) | nt | -5 | nt | nt | nt | nt
CC(=O)C1=C(C)OC2(O)c3ccccc3C(=O)C12O (stereo not given) | 13 | -6 | 2 | 71* | 21 | -8
O=C(Nc1ccc(Cl)c(Cl)c1)Nc1ccccc1C(=O)O | -11 | -24 | 9 | -2 | 1 | nt
C#CCNC(=O)C[C@H]1C[C@@]2(C(=O)OC)C(=C[C@H](C3CCCC3)O[C@@H]2C)N(CCCCCCCC)C1=O | nt | nt | nt | 39* | nt | 23
COc1cc(/C=N/Nc2ccc(S(N)(=O)=O)cc2)cc(OC)c1OC | nt | nt | nt | 30* | 11 | -3
